# From ChEMBL document CHEMBL3988442, “University of Dundee, Small-Polar-MMV Screening Library” (2021)
# In all, about 38,000 compounds went through this assay and about 1,200 (3.2%) showed an effect of 50% or more. The median lay at about -58%. What follows is part of a selection rich in strong results, with near analogues and random picks from the rest.
# System: Plasmodium falciparum
# Test: Calibr Malaria Delayed Death Assay SOP
# Format: functional, organism-based
# Parameters: scale not given: in the data most compounds retested in dose-response had high values
# Settings: concentration 4.99e-06 (unit not given; other assays of the set use mol/L)
row,SMILES,Percent Effect
1,Cc1cc(N2CCC(c3ncc[nH]3)CC2)c2ccccc2n1,61.5%
2,CC[C@]12CN3C[C@](CC)(CN(C1)C3c1[nH]c(=O)[nH]c(=O)c1C)C2=O (stereo partly drawn),-91.51%
3,CN1CCC(N(C)CCC(=O)N2CCC(CCc3ccccc3)CC2)C1 (stereo not drawn),17.74%
4,CCn1nc(C)cc1C(=O)N1C[C@@H]2C[C@@H](c3noc(C)n3)O[C@@H]2C1,-70.6%
5,CO[C@H]1CO[C@@]2(CCCN(C(=O)C3CC=CC3)C2)C1,-81.44%
6,Cc1nnc(SCc2cccc(F)c2)n1CC(N)=O,-112.6%
7,CC(C)[C@H]1CN(c2ccncc2)C[C@@H]1NS(=O)(=O)N(C)C,-51.73%
8,Cc1nc(CN2C[C@@H]3CN(C(=O)Cc4ccccn4)C[C@@H]3C2)cs1.O=C(O)C(F)(F)F.O=C(O)C(F)(F)F,-48.37%
9,CC(C)(C)c1cnc(CN(Cc2cccnc2)CC2CCCO2)o1 (stereo not drawn),21.12%
10,COc1ccc(-c2nc(CNC3CCc4nc(C)nn4C3)no2)cc1 (stereo not drawn),-54.43%
11,COc1ccc2c(c1)OCC(CNC(=O)c1ccc3[nH]nnc3c1)C2 (stereo not drawn),-64.67%
12,CN(C)CCN(Cc1cccnc1)C(=O)c1ccn(-c2ccccc2)n1,87.52%
13,O=C(CCN1CCCCCC1c1ccco1)N1CCOCC1 (stereo not drawn),-45.72%
14,COc1cccc(CNCc2ccc(F)cc2Cl)c1O,78.71%
15,COc1cc(NC(=O)c2ccc(Cl)cc2F)c(C(=O)N(C)C)cc1OC,-107.3%
16,CNC(=O)c1cn(C)c(-c2nc3cc(NC(C)=O)ccc3n2C)c1OC,-25.75%
17,CCc1ccc(CN(C/C=C/c2ccccc2)CCOC)nc1,52.86%
18,CCS(=O)(=O)CCNC(=O)NC(C)c1cc(C)sc1C (stereo not drawn),-122.2%
19,CC(c1cccc(O)c1)N(C)S(=O)(=O)c1cccnc1 (stereo not drawn),70.34%
20,CCC(CC)CN1CCN(CC(=O)Nc2ccc3nsnc3c2)CC1,27.19%
21,CN(C)CC1CN(Cc2ccc(F)cc2)Cc2nccn2C1.O=C(O)C(F)(F)F.O=C(O)C(F)(F)F (stereo not drawn),12.77%
22,Cc1nn(C)c2nc(NCCCN3CCCC(C(N)=O)C3)sc12 (stereo not drawn),-133.1%

row,SMILES,Percent Effect
1,CN(C)CCN(C)C[C@@H]1CN(Cc2cccc(O)c2)C[C@@H]1CO,-40.55%
2,CCc1ccc2nc(C)cc(C(=O)N[C@@H]3CNC[C@H]3O)c2c1,-23.23%
3,CC(C)(C)C(=O)NCc1nccn1CCc1ccccc1,10.03%
4,CC(C)N1CCC2(CC1)C(=O)N(c1cccnc1)c1ccc(F)cc12.Cl,64.31%
5,CCOc1cc(C(=O)n2cc(C)cn2)cc(OCC)c1OCC,-156.8%
6,CSc1ccc(CNC2(c3ccc(F)cc3)CCOCC2)cc1,28.49%
7,CCOc1ccc2nc(CN3CCC(CNC(C)=O)C3)ccc2c1 (stereo not drawn),36.59%
8,Cc1cc(C)cc(NCCC(=O)NC2CCCCC2)c1,-32.74%
9,CNC(=O)CS(=O)(=O)C1CCN(S(=O)(=O)c2ccccc2Cl)CC1,-120%
10,Cc1n[nH]c(C)c1CNCC(O)c1ccc(F)c(F)c1 (stereo not drawn),14.72%
11,O=C(NCCNC1CCN(c2nccs2)CC1)c1cccs1,-27.34%
12,Cn1cc(C(=O)N2CCCC(CN3CCCC3=O)C2)cn1 (stereo not drawn),-14.99%
13,COc1cccc(CN2CCCC(Nc3cccc(F)c3)C2)c1O (stereo not drawn),66.55%
14,COc1ccccc1CC(=O)N1CC[C@H](O)[C@]2(CCCO2)C1,-156.8%
15,O=C(NCCN1CCOCC1)C1=NOC2(CCN(Cc3nccs3)C2)C1 (stereo not drawn),-143.8%
16,Cc1cc(C)cc(NC(=O)c2cnc(N3CCN(C)CC3)nc2C)c1,-105.5%
17,Cc1ccc2c(c1)C1(CCNCC1)CC2NC(C)C.Cl.Cl (stereo not drawn),-38.07%
18,CCOCC1CN(C(=O)c2cccc(C)n2)Cc2cnn(C)c21 (stereo not drawn),-41.72%
19,COc1cccc(CNC2CCCOc3cc(C)ccc32)n1 (stereo not drawn),67.49%
20,CN1CCC(C2CCN(Cc3cccc(-n4cccn4)c3)CC2)C1 (stereo not drawn),85%
21,CN(C)CC1CSCCCN1S(=O)(=O)Cc1cccc(F)c1 (stereo not drawn),58.19%
22,CN(C)C1(CNC(=O)c2c(O)cc(Cl)cc2Cl)CCOCC1,-157.7%

row,SMILES,Percent Effect
1,COc1cccc(S(=O)(=O)NC(=O)CC2CCCO2)c1 (stereo not drawn),-80.63%
2,CN(C)CCN(Cc1ccc(Cl)cc1)C(=O)c1cnccn1,32.67%
3,N[C@H]1CN(C(=O)c2cnc3cc(Cl)ccc3c2O)C[C@@H]1C1CC1,-23.25%
4,OCc1cn([C@@H]2c3ccccc3C3(CCNCC3)[C@H]2O)nn1,-123.5%
5,CN(C)CC1CSCCCN1S(=O)(=O)Cc1ccc(C(F)(F)F)cc1 (stereo not drawn),9.215%
6,CN1CCCCCC1C(=O)N1CCN(c2ccccc2C#N)CC1 (stereo not drawn),59.17%
7,CN(C)c1ncc(CNC(=O)Nc2ccccc2C(F)(F)F)n1C,-113.2%
8,CN(Cc1cnc(N)nc1)CC1CCCN(CCc2ccc(Cl)cc2)C1 (stereo not drawn),-42.11%
9,CC(Nc1cnn(C)c(=O)c1Cl)c1ccc(F)c(F)c1 (stereo not drawn),-61.95%
10,Nc1cc(-c2cc(O)cc(C(=O)O)c2)c2cc[nH]c2n1,-8.693%
11,Cc1ccsc1CN(CCCC(F)(F)F)Cc1ccccn1,-90.49%
12,Cc1nc2c(c(N(C)C)n1)CCN(C(=O)c1ccc(N)nc1)C2,-40.57%
13,CCN(C(=O)Nc1nncs1)C(C)c1cccc(OC)c1 (stereo not drawn),-32.07%
14,Cc1ccc(N2N=C(C(=O)O)S(=O)(=O)c3cccnc32)cc1,-91.48%
15,CN(C)CC1(O)CCN(S(=O)(=O)c2ccc(Cl)cc2)C1 (stereo not drawn),40.17%
16,Cc1ccc(CN2CC[C@H]3CO[C@H](CN4CCCC4)[C@H]3C2)o1.O=C(O)C(F)(F)F.O=C(O)C(F)(F)F,27.44%
17,Cc1cnc(N(C)Cc2cnc3ccccc3n2)nc1N(C)C,-4.617%
18,Cc1cccc(CN2CCc3ncnc(N4CCCC4)c3CC2)n1.O=C(O)C(F)(F)F,-17.07%
19,CN(Cc1nnc(C2CC2)n1C)C1CCN(CCc2ccccc2)C1 (stereo not drawn),-85.28%
20,Cc1cc2[nH]c(CN3CCCCC3c3cccc(F)c3)cc(=O)n2n1 (stereo not drawn),-66.54%
21,CCc1cc(C(C)Nc2nc(-c3cccnc3)nc3c2CNC3)on1 (stereo not drawn),-34.82%
22,CC(C)=CCN1CCN(Cc2cccc(C)n2)CC1CCO (stereo not drawn),-53.69%

row,SMILES,Percent Effect
1,CC(O)CNc1nc(-c2cccnc2)nc2c1CCC2 (stereo not drawn),-47.48%
2,CCOCCC(=O)Nc1ccnn1-c1ccc(Cl)cc1,-25.55%
3,O=C(NCC1(O)CCC1)c1cccc(-n2cccn2)c1,-36.51%
4,O=C(c1cccs1)N1CC[C@H](O)[C@@H]1Cc1ccccc1,-5.522%
5,CC(NC1(CNC(=O)OC(C)(C)C)CCOCC1)c1ccccc1 (stereo not drawn),-63.28%
6,COc1ccc2c(ccn2CCC(=O)N[C@H](C(=O)O)C(C)C)c1,-46.34%
7,O=C(NCC1(O)CCOC1)NCC1(c2ccccc2Cl)CC1 (stereo not drawn),1.417%
8,Cc1noc(CN(C)CC2CCCN(CCc3ccc(Cl)cc3)C2)n1 (stereo not drawn),-81.63%
9,Cc1ccc(CN2CC[C@@]3(O)CCN(S(=O)(=O)N(C)C)C[C@H]3C2)cc1C,52.24%
10,CC(=O)N1CCCN(CC(C)(O)c2cccc(C(F)(F)F)c2)CC1 (stereo not drawn),-93.83%
11,CC(C)[C@H]1CN(C2Cc3ccccc3C2)C[C@@H]1NS(C)(=O)=O,31.34%
12,CCS(=O)(=O)N1CCc2ccc(NC(=O)NC(C)(C)C)cc21,-106.6%
13,CCN(CC)C(CNCc1ccc(O)cc1)c1ccco1 (stereo not drawn),37.38%
14,CCN(CC)C(=O)COc1nc(C(C)C)no1,-177.8%
15,COc1ccc2c(ccn2CCC(=O)Nc2ccc(C(N)=O)cc2)c1,-55.48%
16,c1cc(-c2cnccn2)cc(-c2ccn(CCN3CCCC3)n2)c1,67.88%
17,CC(C)[C@H](NC(=O)Cn1nc2c(cc1=O)CCCC2)C(=O)O,-82.81%
18,CCc1ccsc1C(=O)N1CCCN(Cc2cnn(CC)c2)CC1,-131.2%
19,CN(Cc1ccccc1)c1ncccc1CNC1CCCC1,65.38%
20,O=C(Nc1ccccc1OC1CCOC1)c1ccon1 (stereo not drawn),-94.04%
21,Cc1cnn(CC2CCCN2C(=O)c2n[nH]c3ccccc23)c1 (stereo not drawn),-56.22%
22,CCCOC1CCCN(c2nc(COC)nc3c2cnn3C)C1 (stereo not drawn),-157.4%
